Results taken from PubChem BioAssay (EPA / NIEHS).
The source made the active and inactive calls. Rule for the calls: active = hit-call score of the fitted dose curve at least 0.9, where 1 is the maximum; inactive = score below 0.9.

What was measured:
[1] = read-out: Monokine induced gamma interferon (MIG), CXCL9 (gene 4283); experiment: BSK_BE3C_MIG: BioMAP Diversity Plus: BE3C Assay for Monokine induced gamma interferon (MIG) Biomarker Activity (AID 2283035); details: primary human bronchial epithelial cells; actives raise or lower the signal;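 note: MIG protein measured by ELISA in BE3C cultures after 24 h of dosing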
In short: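 hu bronchial epithelial 1° cells, 24 h cpd; MIG by ELISA; bidirectional fit, DMSO = baseline.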

[2] = read-out: Transforming growth factor beta 1 (TGFb1), TGFB1 (gene 7040); experiment: BSK_BE3C_TGFb1: BioMAP Diversity Plus: BE3C Assay for Transforming growth factor beta 1 (TGFb1) Biomarker Activity (AID 2283036;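 note: TGF-b1 protein level measured by ELISA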); details: primary human bronchial epithelial cells; actives raise or lower the signal
In short: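 Bronchial epithelial primary cells are treated with test chemical, then TGF-b1 is quantified by ELISA after 24 hours. Values derive from bidirectional fitting against DMSO, with cytotoxicity checked by SRB staining in parallel cultures.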

[3] = read-out: Plasminogen activator inhibitor-1 (PAI1), SERPINE1 (gene 5054); experiment: BSK_BE3C_PAI1: BioMAP Diversity Plus: BE3C Assay for Plasminogen activator inhibitor-1 (PAI1) Biomarker Activity (AID 2283037); details: primary human bronchial epithelial cells; actives raise or lower the signal
In short: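 Values derive from bidirectional fitting against DMSO baseline of PAI-1 levels, measured by ELISA in human bronchial epithelial cells 24 h after compound addition.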

[4] = read-out: urokinase plasminogen activator (uPA), PLAU (gene 5328); experiment: BSK_BE3C_uPA: BioMAP Diversity Plus: BE3C Assay for urokinase plasminogen activator (uPA) Biomarker Activity (AID 2283038); details: primary human bronchial epithelial cells; actives raise or lower the signal
In short: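 Primary human bronchial epithelial cells, uPA measured by ELISA 24 h after dosing. Bidirectional change relative to DMSO; cytotoxicity checked in parallel cultures by sulforhodamine B total-protein staining.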

[5] = read-out: Urokinase-type plasminogen activator receptor (uPAR), PLAUR (gene 5329); experiment: BSK_BE3C_uPAR: BioMAP Diversity Plus: BE3C Assay for Urokinase-type plasminogen activator receptor (uPAR) Biomarker Activity (AID 2283039); details: primary human bronchial epithelial cells; actives raise or lower the signal;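 note: uPAR protein level measured by ELISA on the cells; cells exposed to compound for one day before measurement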
In short: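 Steps: dose human primary bronchial epithelial cells, incubate 24 h, measure uPAR by ELISA, then fit gain- or loss-of-signal response bidirectionally relative to DMSO.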

[6] = read-out: Interleukin-6 (IL6), IL6 (gene 3569); experiment: BSK_CASM3C_IL6: BioMAP Diversity Plus: CASM3C Assay for Interleukin-6 (IL6) Biomarker Activity for (AID 2283040); details: primary human coronary artery smooth muscle cells; actives raise or lower the signal
[7] = read-out: Interleukin-8 (IL8), CXCL8 (gene 3576); experiment: BSK_CASM3C_IL8: BioMAP Diversity Plus: CASM3C Assay for Interleukin-8 (IL8) Biomarker Activity (AID 2283042); details: primary human coronary artery smooth muscle cells; actives raise or lower the signal;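 note: IL-8 protein level quantified by ELISA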
[8] = read-out: Human Leukocyte Antigen - DR isotype (HLADR), HLA-DRA (gene 3122); experiment: BSK_CASM3C_HLADR: BioMAP Diversity Plus: CASM3C Assay for Human Leukocyte Antigen - DR isotype (HLADR) Biomarker Activity (AID 2283043); details: primary human coronary artery smooth muscle cells; actives raise or lower the signal;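 note: cell-surface HLA-DR protein level quantified by ELISA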
[9] = read-out: Macrophage colony-stimulating factor (MCSF), CSF1 (gene 1435); experiment: BSK_CASM3C_MCSF: BioMAP Diversity Plus: CASM3C Assay for Macrophage colony-stimulating factor (MCSF) Biomarker Activity (AID 2283044); details: primary human coronary artery smooth muscle cells; actives raise or lower the signal;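 note: M-CSF protein amount quantified by ELISA after 24 h exposure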
[10] = read-out: Low-density lipoprotein receptor (LDLR), LDLR (gene 3949); experiment: BSK_CASM3C_LDLR: BioMAP Diversity Plus: CASM3C Assay for Low-density lipoprotein receptor (LDLR) Biomarker Activity (AID 2283045); details: primary human coronary artery smooth muscle cells; actives raise or lower the signal;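 note: LDLR protein level on the cell surface quantified by ELISA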
[11] = read-out: Monocyte Chemoattractant Protein-1 (MCP1), CCL2 (gene 6347); experiment: BSK_CASM3C_MCP1: BioMAP Diversity Plus: CASM3C Assay for Monocyte Chemoattractant Protein-1 (MCP1) Biomarker Activity (AID 2283046); details: primary human coronary artery smooth muscle cells; actives raise or lower the signal;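 note: MCP-1 level quantified by ELISA 24 h after dosing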
[12] = BSK_CASM3C_Proliferation: Cell Proliferation Assessment in the BioMAP Diversity Plus: CASM3C Assay (AID 2283047); details: primary human coronary artery smooth muscle cells;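 note: sulforhodamine B total protein stain as relative cell number at 560 nm; sub-confluent cells exposed 48 h before staining; fitted both ways against DMSO so gain or loss of cell number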
[13] = read-out: Monokine induced gamma interferon (MIG), CXCL9 (gene 4283); experiment: BSK_CASM3C_MIG: BioMAP Diversity Plus: CASM3C Assay for Monokine induced gamma interferon (MIG) Biomarker Activity (AID 2283048); details: primary human coronary artery smooth muscle cells; actives raise or lower the signal;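 note: MIG protein level measured by ELISA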
[14] = read-out: serum amyloid A (SAA), SAA1 (gene 6288); experiment: BSK_CASM3C_SAA: BioMAP Diversity Plus: CASM3C Assay for serum amyloid A (SAA) Biomarker Activity (AID 2283049); details: primary human coronary artery smooth muscle cells; actives raise or lower the signal;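 note: SAA protein level quantified by ELISA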
[15] = BSK_CASM3C_SRB: Viability Assessment in the BioMAP Diversity Plus: CASM3C Assay (AID 2283050); details: primary human coronary artery smooth muscle cells;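 note: total protein by SRB staining as cytotoxicity measure in parallel cultures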
[16] = read-out: Thrombomodulin, THBD (gene 7056); experiment: BSK_CASM3C_Thrombomodulin: BioMAP Diversity Plus: CASM3C Assay for Thrombomodulin Biomarker Activity (AID 2283051); details: primary human coronary artery smooth muscle cells; actives raise or lower the signal;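 note: thrombomodulin protein level measured by ELISA 24 h after dosing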
[17] = read-out: Tissue Factor, F3 (gene 2152); experiment: BSK_CASM3C_TissueFactor: BioMAP Diversity Plus: CASM3C Assay for Tissue Factor Biomarker Activity (AID 2283052); details: primary human coronary artery smooth muscle cells; actives raise or lower the signal;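 note: cell surface tissue factor protein level read by ELISA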
[18] = read-out: Urokinase-type plasminogen activator receptor (uPAR), PLAUR (gene 5329); experiment: BSK_CASM3C_uPAR: BioMAP Diversity Plus: CASM3C Assay for Urokinase-type plasminogen activator receptor (uPAR) Biomarker Activity (AID 2283054); details: primary human coronary artery smooth muscle cells; actives raise or lower the signal;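 note: cell-surface uPAR protein level quantified by ELISA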
[19] = read-out: Tissue plasminogen activator (tPA), PLAT (gene 5327); experiment: BSK_BE3C_tPA: BioMAP Diversity Plus: BE3C Assay for Tissue plasminogen activator (tPA) Biomarker Activity (AID 2283041); details: primary human bronchial epithelial cells; actives raise or lower the signal;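 note: tPA level quantified by ELISA one day after compound addition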
In short: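 Gain- or loss-of-signal in tPA, measured by ELISA, derived by bidirectional fitting against DMSO. Cells: human primary bronchial epithelial; read at 24 h after chemical dosing.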

[20] = read-out: Interferon-gamma inducible Protein 10 (IP10), CXCL10 (gene 3627); experiment: BSK_hDFCGF_IP10: BioMAP Diversity Plus: hDFCGF Assay for Interferon-gamma inducible Protein 10 (IP10) Biomarker Activity (AID 2283053); details: primary human foreskin fibroblasts; actives raise or lower the signal
In short: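 Cells: human dermal foreskin fibroblasts. Exposure: 24 h post-dosing. Detection: IP-10 ELISA, with values expressed against DMSO controls and fitted in both directions.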

Measured: AC50

CCOC(=O)c1ccc(C2CCC(NC[C@H](O)COc3ccc(O)c(NS(C)(=O)=O)c3)CC2)cc1 (stereo partly specified)
active: [4] 14.9 µM | [8] 30.8 µM | [9] 24.2 µM | [10] 11.2 µM | [12] 26.9 µM | [15] 15.7 µM | [16] 18.7 µM
not listed: [19] | [20]
inactive: all other assays above

COCCOc1cc2cc(C(=O)NC3CCN(C(C)C)CC3)n(CC(=O)Nc3ccc(Cl)cn3)c2cn1
not listed: [1]
inactive: all other assays above

CCCCC(CC)COC(=O)CCCCCCCCC(=O)OCC(CC)CCCC (stereo unspecified)
active: [12] 7.33 µM | [20] 6.18 µM
not listed: [19]
inactive: all other assays above

CC(=O)c1ccc2c(c1)[C@H](NC(=O)c1ccc(F)cc1)[C@@H](O)C(C)(C)O2
not listed: [19]
inactive: all other assays above

CC(C)=CCC/C(C)=C\CO
not listed: [1]
inactive: all other assays above

O=C1CCC(N2C(=O)c3ccccc3C2=O)C(=O)N1 (stereo unspecified)
not listed: [19]
inactive: all other assays above

CCCCC(CC)COC(=O)c1ccc(C(=O)OCC(CC)CCCC)cc1 (stereo unspecified)
not listed: [19] | [20]
inactive: all other assays above
